Rab2A wt mod – modulators of GTP binding to Rab2A wildtype, primary screen, biochemical, dog, bead-based flow cytometry, multiplex; Ras-related protein Rab-2A (Canis lupus familiaris), P61105; GST-Rab2 wt beads, Bodipy-GTP binding; GTP binding activity, % at 10 µM; actives 0.19% (n = 190,000); AID 760, 2007;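 active = GTP binding activity at least 20 points away from 100%, either lowered or raised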;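 also: 0% = beads with excess unlabeled GTP and 100% = no-compound control corrected for plate trend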
HRas wt GTP bind – modulators of GTP binding to HRas wildtype, primary screen, biochemical, bead-based flow cytometry, multiplex | AID 759, 2007 | GST-Ras wt beads, Bodipy-FL-GTP binding; actives lie on both sides | GTP binding activity, % at 10 µM | GTPase HRas (Homo sapiens), P01112 | actives 0.14% (n = 190,000);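 active = GTP binding activity at least 20% away from the 100% baseline, either lowered as inhibitor or raised as activator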;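 also: 0% = unlabeled GTP competition control and 100% = no-compound control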
Target sequence (P01112 whole entry, looked up): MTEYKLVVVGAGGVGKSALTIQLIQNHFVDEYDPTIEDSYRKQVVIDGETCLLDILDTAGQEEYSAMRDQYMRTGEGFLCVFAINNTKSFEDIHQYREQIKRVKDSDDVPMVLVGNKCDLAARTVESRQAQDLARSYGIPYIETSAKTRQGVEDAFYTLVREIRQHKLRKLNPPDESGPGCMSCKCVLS
Cdc42 wt GTP – modulators of GTP binding to wildtype Cdc42, primary screen, biochemical, multiplex bead flow cytometry, Bodipy-GTP | GST-Cdc42 beads; actives lie on both sides | actives 0.2% (n = 190,000) | AID 761, 2007 | percent activity (GTP binding), % at 10 µM | Cell division control protein 42 homolog (Homo sapiens), P60953;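 active = percent activity GTP binding at least 20 points away from the 100% baseline, either down as inhibitor or up as activator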;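 also: median bead fluorescence of bound Bodipy-FL-GTP at 100 nM; 0% = excess unlabeled GTP control and 100% = no compound control; below 100% means less GTP binding so inhibitor and above means activator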
Target sequence (P60953 whole entry, looked up): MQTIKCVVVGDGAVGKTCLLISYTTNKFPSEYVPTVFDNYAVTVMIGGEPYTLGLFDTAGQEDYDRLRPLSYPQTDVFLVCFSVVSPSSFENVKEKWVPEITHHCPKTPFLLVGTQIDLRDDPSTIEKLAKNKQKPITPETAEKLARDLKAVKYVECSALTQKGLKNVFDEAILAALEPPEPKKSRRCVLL
Rac1 act GTP bind – GTP binding modulators of activated mutant Rac1, primary screen, biochemical, bead-based flow cytometry, multiplex, fluorescent GTP. AID 764, 2007. GST-Rac1 activated beads; actives lie on both sides; 100% means binding = to untreated wells. percent activity (GTP binding), % at 10 µM. actives 0.11% (n = 190,000). Ras-related C3 botulinum toxin substrate 1 (Homo sapiens), P63000;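 active = GTP binding at least 20 percentage points away from the 100% baseline, in either direction, so actives lie on both sides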
Rab7 wt modul – modulators of GTP binding to Rab7, primary screen, biochemical, wildtype, multiplex bead flow cytometry; Rab7 GTPase wild type (dog), Bodipy-FL-GTP binding; GST-Rab7 beads, fluorescent GTP binding; actives lie on both sides; untreated = 100%, excess cold GTP = 0%; GTP binding activity (percent of control), % at 10 µM; actives 0.055% (n = 190,000);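 active = fluorescent GTP binding to Rab7 beads changed by at least 20 points from the 100% baseline, either direction, mostly lower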;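 also: median green fluorescence of bound Bodipy-FL-GTP per Rab7 bead population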
Rac1 wt modul – wildtype Rac1 GTP binding modulators, primary screen, biochemical, GST-Rac1 beads, flow cytometry, multiplex; fluorescent GTP binding; actives lie on both sides; 0 = cold GTP competed, 100 = untreated; GTP binding activity (% of control), % at 10 µM; actives 0.27% (n = 190,000); AID 757, 2007;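 active = GTP binding activity at least 20 points away from the 100% control level, either lower or higher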
Starred values were filed as active, the others as inactive; [ ] = another dose, or the depositor's remark. Rows were chosen to be rich in hits. Some 0.4% of all compounds tested hit in one or more screens of this group.

SMILES	Rab2A wt mod	HRas wt GTP bind	Cdc42 wt GTP	Rac1 act GTP bind	Rab7 wt modul	Rac1 wt modul
C(=N\N(Cc1ccccc1)c1ccccc1)/c1cccnc1	98.0	99.0	100.0	99.0	100.0	101.0
Cc1ccc(/C=C/C(=O)c2ccccc(=O)c2O)cc1C	81.0	84.0	78.0*	74.0*	87.0	82.0
Cc1cc(C)c(C#N)c(SCc2ccccc2)n1	101.0	99.0	100.0	98.0	96.0	104.0
CCCc1cc(=O)[nH]c(SCc2ccccc2)n1	101.0	102.0	102.0	99.0	103.0	104.0
OC(CN1CCN(Cc2ccc3c(c2)OCO3)CC1)c1c[nH]c2ccccc12 (centres undefined)	107.0	107.0	116.0	105.0	94.0	122.0*[activator]
CCOC(=O)c1ccc(NC(=O)N2CCN(Cc3ccccc3)CC2)cc1	98.0	98.0	94.0	92.0	102.0	95.0
O=C(CCl)Nc1cccn2ncnc12	113.0	110.0	114.0	102.0	105.0	120.0*[activator]
Cc1ccc(-c2nnc3c4ccccc4c(C)nn23)cc1NC(=O)CN1CCOCC1	94.0	96.0	96.0	97.0	95.0	97.0
COc1ccc(/C=C2\SC(=S)N(CCCC(=O)NNC(=O)c3ccccc3O)C2=O)cc1	80.0	80.0	78.0*	87.0	92.0	79.0*
COc1ccc(S(=O)(=O)N2CCC3(CC2)OCCO3)cc1	97.0	97.0	97.0	96.0	94.0	99.0
C/C(=N\NC(=O)c1cccc(Cl)c1)C1C(=O)c2ccccc2C1=O	91.0	94.0	95.0	91.0	93.0	93.0
COc1cc(NC(=O)c2cccs2)c(OC)cc1NC(=O)CCC(=O)Nc1ccc2ncccc2c1	71.0*	72.0*	71.0*	87.0	90.0	74.0*
COc1cc(/C=C2/SC(=Nc3ccc(O)cc3)NC2=O)cc(OC)c1O	70.0*	74.0*	69.0*	79.0*	86.0	59.0*
O=C(Nc1nnc(CC(=O)N2CCOCC2)s1)c1cccs1	102.0	102.0	104.0	99.0	102.0	107.0
CC(C)(C)Cc1nnc(NC(=O)Cc2cccs2)s1	99.0	95.0	96.0	94.0	99.0	101.0
O=C(O)c1cc(C(=O)O)cc(-c2ccc(/C=c3/sc4nc5ccccc5n4c3=O)o2)c1	79.0*	82.0	80.0	80.0	92.0	81.0
Cc1cc(C)n2nc(C(=O)N3CCCC(CNS(=O)(=O)c4cccs4)C3)cc2n1 (centres undefined)	33.0*	35.0*	34.0*	31.0*	22.0*	28.0*
O=C(O)c1cccnc1SCc1cccc(Cl)c1	132.0*[activator]	125.0*[activator]	131.0*[activator]	127.0*[activator]	124.0*[activator]	129.0*[activator]
Cc1ccc(NC(=S)N=Nc2c(O)[nH]c3ccccc23)cc1	84.0	87.0	86.0	89.0	87.0	84.0
Cc1ccccc1NC(=O)C1CCCN(S(=O)(=O)c2cccc3cccnc23)C1 (centres undefined)	97.0	100.0	98.0	100.0	101.0	103.0
c1ccc(C2CC(c3ccccc3)n3c(nc4ccccc43)N2)cc1 (centres undefined)	101.0	97.0	99.0	96.0	101.0	100.0
COc1cc(C(C)=O)ccc1OCC(=O)NCC1(N2CCCCC2)CCCCC1	100.0	100.0	101.0	98.0	99.0	101.0
O=C(COc1cc(Cl)ccc1Cl)Nc1nnc(CC(=O)N2CCOCC2)s1	72.0*	70.0*	71.0*	86.0	86.0	87.0
Nc1ccc(-c2cn3cccnc3n2)cc1	78.0*	78.0*	79.0*	86.0	90.0	72.0*
Cc1ccc(S(=O)(=O)Cc2ccc(C(=O)N3CCN(c4cc(C)ccc4C)CC3)o2)cc1	80.0	87.0	81.0	77.0*	84.0	80.0

High-throughput results deposited in PubChem BioAssay by NMMLSC.
